Rows were chosen to be rich in hits. Some 3% of all compounds tested hit in one or more screens of this group.
SENP6 inh: SENP6 protease inhibitors, primary screen, biochemical, luminescence, uHTS | Sentrin-specific protease 6 (Homo sapiens), Q9GZR1 | AID 2599, 2010 | 1.8% of 330,000 active | Recombinant SENP6 catalytic domain, aminoluciferin luminescence | inhibition, % at 10 µM;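 active = inhibition above about 50% at the single tested dose, limit read from the data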;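 also: plate controls were DMSO wells with enzyme for no effect and DMSO wells lacking enzyme for full effect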
TRAIL sens C8: viability loss with TRAIL in NB7+C8 cells, primary screen, TRAIL sensitizer project, cell-based, ATPlite luminescence | inhibition (viability loss, TRAIL sensitization), % at 10 µM | 1% of 360,000 active | AID 624354, 2012;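 active = compounds causing at least 50% loss of cell viability in the single-dose screen, relative to plate controls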
SENP7 inh: SENP7 protease inhibitors, primary screen, biochemical, luminescence, uHTS; Sentrin-specific protease 7 (Homo sapiens), Q9BQF6; recombinant SENP7, Z-RLRGG-aminoluciferin luminescence, 40 min; inhibition, % at 5 µM; 1.5% of 330,000 active;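 active = inhibition above about 50% at the single test dose, limit read from the data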;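 also: plate controls were DMSO with enzyme for no effect and no enzyme buffer wells for full effect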
Target sequence (Q9BQF6 706-1050 limits assumed): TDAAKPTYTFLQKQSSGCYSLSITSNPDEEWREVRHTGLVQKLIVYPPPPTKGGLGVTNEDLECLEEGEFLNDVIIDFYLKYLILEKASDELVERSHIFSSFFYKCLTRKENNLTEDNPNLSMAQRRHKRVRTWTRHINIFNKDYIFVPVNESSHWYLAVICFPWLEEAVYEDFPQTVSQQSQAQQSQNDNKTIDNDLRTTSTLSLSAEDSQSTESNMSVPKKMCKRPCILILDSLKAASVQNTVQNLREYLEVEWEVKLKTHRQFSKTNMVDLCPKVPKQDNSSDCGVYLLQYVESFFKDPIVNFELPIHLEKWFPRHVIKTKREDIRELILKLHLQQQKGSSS
SENP8 block-1: human SENP8 protease inhibitors, primary screen, biochemical, fluorescence, Nedd8 protein substrate, uHTS | Sentrin-specific protease 8 (Homo sapiens), Q96LD8 | recombinant SENP8 | inhibition, % at 20 µM | 0.64% of 360,000 active; in the data active = inhibition mostly above about 40%, no sharp cut-off; inactive = mostly below about 27%
SENP8 block-2: SENP8 protease inhibitors, primary screen, biochemical, luminescence | Sentrin-specific protease 8 (Homo sapiens), Q96LD8 | purified SENP8, Z-RLRGG-aminoluciferin cleavage | inhibition, % at 10 µM | 1.2% of 330,000 active; in the data active = inhibition above about 50%
PPC-1+TRAIL kill: compounds killing PPC-1 cancer cells with TRAIL present, primary screen, TRAIL potentiator project, ATPLite luminescence, uHTS; PPC-1 cells + TRAIL, ATPLite viability luminescence; cell killing (% activity), % at 4 µM or 5 µM; 0.41% of 220,000 active; AID 1443, 2008;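 active = cell killing above 50% in the first pass at 4 µM, then a duplicate retest at 5 µM averaging 50% or more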;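 also: plate controls were cells with TRAIL plus DMSO for no effect and medium-only wells lacking cells for full effect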
SENP8 conf: SENP8 protease inhibitors, retest, confirmation, biochemical, luminescence, single concentration | shares compounds with SENP7 inh | Recombinant SENP8, Z-RLRGG-aminoluciferin luminescence, 60 min | inhibition, % at 12.5 µM | 40% of 6,200 active | AID 488912, 2010;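 active = mean inhibition across replicates above about 50%, limit read from the data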
SENP6 conf: SENP6 protease inhibitors, confirmation, biochemical, luminescence, single concentration; recombinant SENP6, Z-RLRGG-aminoluciferin luminescence; 58% of 6,200 active; shares compounds with SENP7 inh; inhibition, % at 12.5 µM
SENP7 conf: SENP7 protease inhibitors, retest, confirmation, biochemical, luminescence, single concentration | shares compounds with SENP7 inh | recombinant SENP7, Z-RLRGG-aminoluciferin luminescence, 40 min | inhibition, % at 12.5 µM | 69% of 6,200 active
Casp3 select: caspase-3 protease inhibitors, confirmation, selectivity assay for SENP inhibitor project, biochemical, single concentration | shares compounds with SENP7 inh | purified caspase-3, Z-DEVD-aminoluciferin luminescence, 60 min | inhibition, % at 12.5 µM | 60% of 6,200 active;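 active = mean inhibition above about 50%, limit read from the data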;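 also: plate controls were enzyme with DMSO for no effect and wells without caspase-3 for full effect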
SENP luc ctr: counter-screen for SENP inhibitors: luminescence interference; AID 488919; shares compounds with SENP7 inh; 39% of 6,200 active; inhibition, % at 12.5 µM; Pre-incubated SENP8/Z-RLRGG-aminoluciferin, luciferase luminescence interference;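 active = mean inhibition above about 50% when retested at one dose, limit read from the data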;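 also: plate controls were DMSO wells with completed reaction for no effect and substrate without enzyme for full effect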
Active calls of the source: *; . = not tested or not shown.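 The calls were made as follows, unless noted: active = mean inhibition above about 50% in the one-dose retest (limit read from the data); inactive = the rest.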

SMILES	SENP6 inh	TRAIL sens C8	SENP7 inh	SENP8 block-1	SENP8 block-2	PPC-1+TRAIL kill	SENP8 conf	SENP6 conf	SENP7 conf	Casp3 select	SENP luc ctr
Cc1nn(CC(=O)N(C)C)c(C)c1S(=O)(=O)N1CCOCC1	8	-13	2	8	-4	.	.	.	.	.	.
Cn1cccc1/C=N/NC(=O)c1ccccn1	31	8	29	-23	8	19	.	.	.	.	.
CCn1c(SCc2ccccc2Cl)nc2ccccc21	59*	7	17	32	17	15	42	44	71*	27	20
Nc1ccc2c(c1)C(=O)c1ccccc1-2	-6	-19	-5	10	-11	.	.	.	.	.	.
O=C1CC(c2ccc3c(c2)OCCO3)Oc2ccc([N+](=O)[O-])cc21 (stereo unspecified)	99*	64*	98*	20	96*	.	44	98*	101*	51*	20
CCc1cc2c(=O)c(-c3cnn(-c4ccccc4)c3)c(C)oc2cc1OCC(=O)Nc1cccc(C)c1	-5	7	-5	13	8	12	.	.	.	.	.
O=C(O)c1ccc(N/N=C/C(Br)=C/c2ccccc2)cc1	101*	11	83*	-42	96*	-2	99*	100*	103*	85*	96*
CN(C(=O)c1cccc(NC(=O)c2ccco2)c1)c1ccccc1	-2	-11	-7	8	9	.	.	.	.	.	.
Nc1cc2nn(-c3ccccc3)nc2cc1Cl	.	-4	.	-420	.	-1	.	.	.	.	.
CN(Cc1ccccc1)C(=O)c1nc[nH]c1C(=O)N(C)Cc1ccccc1	2	-5	8	13	-2	.	.	.	.	.	.
O=C(NC1(O)C(=O)c2ccccc2C1=O)c1ccccc1	70*	-23	63*	99*	65*	10	75*	89*	81*	7	10
COc1cccc(C(=O)Nc2nnc(SCC(=O)Nc3ccc(NC(C)=O)cc3)s2)c1	70*	68*	49	-30	55*	.	32	61*	86*	67*	12
C=CCNC(=O)c1cc(Cl)ccn1	5	0	89*	9	3	2	-7	0	-7	-4	-5
Cc1c(C(=O)Nc2ccccc2)csc1-c1ccccc1	57*	67*	95*	22	60*	42	-27	42	84*	46	-4
Cc1ccc(-c2csc(C(C#N)=C3CCCC3)n2)cc1	5	21	5	16	-8	7	.	.	.	.	.
CCc1c(N)nc(N)nc1Nc1ccccc1C	.	-6	.	1	.	.	.	.	.	.	.
CN(C)c1ccc(C2NC(=O)c3ccccc3N2)cc1 (stereo unspecified)	91*	65*	93*	-272	87*	.	13	6	2	13	15
Cc1ccn2c(Cc3ccccc3)c(-c3ccc(F)cc3)nc2c1	.	-1	.	-336	.	.	.	.	.	.	.

Screening data as filed in PubChem.
